Screening data as filed in PubChem BioAssay.
Shown are actives, neighbours in structure and some others; about 6.5% of the full set was active somewhere.
Marburg entry inh = inhibitors of Marburg virus binding or cell entry; Potency, µM (series often up to 37.8 µM), for inactives: top-dose activity change, negative = inhibition, usual class: inhibitors; Marburg virus pseudotyped entry inhibition, cell reporter; AID 540276; 1.8% of 300,000 active; calls by dose curve; tested in HEK293 cells; also: potency is read from the fitted curve at half-maximal effect
VACV mCherry inh = inhibitors of vaccinia virus infection (mCherry reporter signal); Vaccinia virus mCherry reporter infection, fluorescence; Potency, µM (series often up to 36.5 µM), for the others: top-dose activity change, negative = inhibition, usual class: inhibitors; AID 720579; 0.63% of 310,000 active; calls by dose curve; tested in A549 cells; also: potency is read from the fitted curve at half-maximal effect; nearly all actives have a fitted effect of over 35% in size
Lassa entry inh = blocks Lassa virus binding to or entry into cells | Lassa virus pseudotype entry inhibition, cell reporter | Potency, µM (highest dose often 37.9 µM), for inactives: at the top dose activity change, negative = inhibition, most hits filed as inhibitors | 1.2% of 300,000 active | AID 540256; calls by dose curve; tested in HEK293 cells; also: potency is read from the fitted curve at half-maximal effect; nearly all actives have a fitted effect of over 50% in size
FMDV antiviral = antivirals against foot and mouth disease virus | FMDV antiviral cell-based qHTS | Potency, µM (doses to about 57.9 µM), inactives show top-dose activity change, negative = inhibition, hits mostly inhibitors | 1.2% of 410,000 active | AID 1159524; calls by dose curve; tested in HEK293T cells; also: read-out not given here; potency is read from the fitted curve at half-maximal effect; nearly all actives have a fitted effect of over 45% in size
HCMV inh = blocks human cytomegalovirus replication; HFF cells, HCMV-luciferase reporter, 72 h; hits give low values; activity change, negative = inhibition, % at 57.5 µM; 4.5% of 410,000 active; AID 1259415; in the data active = activity change below about -60%; inconclusive = no clear call, values can overlap the other calls; inactive = above about -39%
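Cell-based, HFFs, 1000 cells/well, 16 h 37C; cpds in DMSO + HCMV-luc, MOI 1 PFU/cell; 72 h 37C; OneGlo luminescence after 5 min RT; norm. to buffer vs Salinomycin 10uM.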
VACV Venus inh = vaccinia inhibition (Venus reporter). Vaccinia virus Venus reporter expression, fluorescence. Potency, µM (top dose mostly 36.5 µM), inactives show at the highest dose activity change, negative = inhibition, usual class: inhibitors. 0.46% of 330,000 active; calls by dose curve; tested in A549 cells; also: potency is read from the fitted curve at half-maximal effect; nearly all actives have a fitted effect of over 30% in size
The depositor's hits bear a star; i = inactive; ? = inconclusive; . = not tested or not shown; + = active, no number; ! = a repeat was not active; [ ] = remark or other dose. % is scaled to controls: 0 for no effect and ±100 for the full control effect.

SMILES	Marburg entry inh	VACV mCherry inh	Lassa entry inh	FMDV antiviral	HCMV inh	VACV Venus inh
Cc1cc(C)cc(-n2cnc3cc(C(=O)NCCc4ccccc4)ccc32)c1	.	-24.3%	3.0%[46.1 µM]	24.3%	-98.5*	-23.6%
CCOC(=O)N1CCN(Cc2ccc3c(c2)CN(C(=O)c2noc4c2CCCC4)CCO3)CC1	.	-25.9%	.	?	.	-21.8%
CCn1c(=N)n(CC(O)COc2ccccc2)c2ccccc21 (centres undefined)	.	-21.1%	9.3%[46.1 µM]	-11.9%	-21.6	-15.1%
COc1ccc(NC(=O)c2ccco2)cc1NC(=O)C(C)(C)Oc1ccc(Cl)cc1	?	-21.4%	?	44.7µM*	-1.1	-19.6%
OCC1(Cc2cccc(C(F)(F)F)c2)CCN(Cc2cc3ccccc3o2)CC1	?	?	1.3%	-27.8%	-32.4	?
CC(=O)N1CCCC(C)(C(=O)Nc2cccc(OC(C)C)c2)C1 (centres undefined)	.	-8.4%	.	-9.1%	-30.4	-1.8%
Nc1nonc1C(=O)N/N=C/c1ccc(Br)o1	2.7%[46.1 µM]	-11.8%	2.5%	41.5%	19.5	-7.6%
COc1cc(CNCCc2ccccc2)cc(Cl)c1OCc1ccccc1	?	10µM*	?	?	-16.0	?
CCc1ccc(C2N=C(N)Nc3nc4ccccc4n32)cc1 (centres undefined)	-5.6%[46.1 µM]	i	?	0.0%	-67.0*	-4.8%
COc1c(Cl)cc(-c2noc(C)c2C(=O)NCc2ccc3c(c2)OCO3)cc1Cl	18.7%	i	18.4%	-24.8%	20.5	2.3%
CCCN(CC(=O)Nc1ccccc1C)C(=O)c1ccc(C2SCCS2)cc1	-19.6%	-3.6%	-27.3%	-2.4%	-8.1	-28.1%
Cc1ccccc1-n1cnc2c(sc3nc(N4CCOCC4)c4c(c32)CCCC4)c1=O	?	i[7.34 µM]	?	-18.4%	-89.1*	2.4%[7.34 µM]
CC(C)[C@H](CO)Nc1nc(NCc2ccc(S(N)(=O)=O)cc2)c2ncn(C(C)C)c2n1	.	?	.	-28.6%	-96.0*	?
CC(=O)c1ccc2noc(-c3ccc(Cl)cc3)c2c1	-14.4%[46.1 µM]	-11.8%	4.2%[46.1 µM]	-21.4%	-61.8*	-1.8%
Cc1cccc(C(=O)NC(=S)NCc2ccccc2)c1	14.4%	i	17.8µM*	29.9%	?	-12.0%
CCOc1c(C)cnc2c1c(=O)n(Cc1ccc(Cl)cc1)c(=O)n2C	.	.	.	-1.5%	11.0	.
CCc1ccc(CNC(=O)C2CCCN(c3nn4cc(-c5ccc(F)cc5)nc4s3)C2)cc1 (centres undefined)	.	i	18.5%[46.1 µM]	?	+	-17.5%
COc1ccc(C(=O)NCc2ccc(C)cc2)cc1S(=O)(=O)N1CCCc2ccccc21	?	?	-27.5%	39.7%	-72.1*	-27.1%
O=C(CCCc1c[nH]c2ccccc12)Nc1ncccc1O	.	.	.	-14.9%	-88.2*	.
CCCCc1c(-c2ccccc2OC)ncn1C1CCCC1	.	-12.5%	.	0.0%	-94.1*	-13.4%
CCNC(=O)C1CCCN(C(=O)c2cccc3ccccc23)CC1 (centres undefined)	.	i	.	0.0%	6.2	-3.4%
CN=CC1=C(O)c2ccccc2C1=O	8.2%	i	17.2%	54.3%	21.9	-6.3%
COc1cccc(NC(=O)N[C@H]2CC[C@@]34CCCN3C(=O)CCC[C@H]4C2Cc2ccccc2)c1 (some centres undefined)	.	.	.	.	-4.4	.
CCCS(=O)(=O)NCc1c(C)ncc2c1CCN(C(=O)c1ccc(Cl)cc1)C2	.	-5.7%	.	2.7%	.	-5.7%
CC(C)(C)Cc1c(-c2cccc(Br)c2)nc2ccc(Cl)cn12	.	i	.	-7.3%	-23.5	-0.9%
SMILES	Marburg entry inh	VACV mCherry inh	Lassa entry inh	FMDV antiviral	HCMV inh	VACV Venus inh
COc1cccc(C(C)NC(=O)c2c(F)cccc2Cl)c1 (centres undefined)	2.1%	i	6.8%	0.5%	20.7	-2.4%
CCOC(=O)C1=C(CN2CCOCC2)NC(=O)NC1c1cc(C)ccc1C (centres undefined)	-14.9%	-16.3%	-15.4%	.	-32.2	-11.4%
CCOc1ccc(Oc2ccccc2NC(=O)CSCC(=O)Nc2cc(C)on2)cc1	?	-6.6%	?	?	?	-28.0%
CC(=O)c1ccc(S(=O)(=O)NCCOc2ccccc2)cc1	.	-14.4%	.	-17.8%	?	-17.1%
CC(=NN=C(C)c1ccc(O)cc1)c1ccc(O)cc1	-0.6%[46.1 µM]	-30.0%	-23.7%[46.1 µM]	7.0%	9.3	-7.4%
COc1ccc(C(=O)c2sc(Nc3cc(Cl)ccc3C)nc2N)cc1OC	.	-21.6%	7.8%[46.1 µM]	0.0%	-13.2	-9.5%
COc1ccc(NC(=O)COC(=O)Cn2cnc3ccccc32)cc1	1.0%	-18.3%	2.9%	-1.6%	-4.4	-1.9%
CCOC(=O)Cn1cc(C=C2C(=O)N(C)C(=O)N(C)C2=O)c2ccccc21	-16.4%[46.1 µM]	-18.3%	-11.4%	-14.9%	36.4	3.0%
CCN1C(=O)Cc2cc(S(=O)(=O)N3CCOCC3)ccc21	12.3%[46.1 µM]	i	2.3%	-23.9%	41.5	0.5%
Clc1cccc(-c2nc3ccccn3c2Nc2ccc3c(c2)OCCO3)c1	-25.0%[46.1 µM]	-8.0%	1.0%[46.1 µM]	-4.2%	-103.9*	-8.3%
Cc1nc2nc(SCC(=O)NCCCN3CCCCCC3)nn2c(C)c1Cc1ccccc1	?	i	?	-11.5%	-65.3*	-1.7%
Cc1cc(/C=N/n2c(COc3ccccc3C)nc3ccccc3c2=O)c(O)c([N+](=O)[O-])c1	1.4%	.	.	14.6%	-91.9*	.
Cc1ccc(C(=O)Nc2sc3c(c2C(=O)O)CCCCC3)o1	6.31µM*	?	7.94µM*	-44.4%	40.5	?
CCOC(=O)N/N=C/c1ccccc1-c1cc(OC)ccc1OC	-4.0%[14.2 µM]	.	.	.	.	.
Cc1ccc(O)c(NC(=O)CSc2n[nH]c(C)c2[N+](=O)[O-])c1	?	2.51µM*	-16.6%[46.1 µM]	-21.5%	?	?
COc1ccc(Cl)cc1NC(=O)NCCN1CCNC1=O	-17.1%	-13.1%	?	-5.4%	1.8	-10.3%
CCOc1ccc(OCc2ccc(C(=O)NN=Cc3ccc[nH]3)cc2)cc1	0.282µM*	?	?	-12.9%	+	?
CCn1c(Sc2ccc([N+](=O)[O-])cn2)nnc1-c1ccco1	?	12.6µM*	?	?	-85.7*	?
COc1ccccc1NS(=O)(=O)c1cccc(NC(=O)NCCCl)c1	.	-9.4%	.	7.5%	9.6	-3.9%
Cc1ccc(NC(=O)c2cc(S(=O)(=O)NC3CCCCCC3)ccc2F)cc1F	.	-25.0%	-19.3%[46.1 µM]	-1.8%	?	-24.9%
COc1cc2c(cc1OC)C(c1ccccc1)N(C(=O)c1ccccc1)CC2 (centres undefined)	.	.	.	-15.2%	-60.5*	.
O=c1nc2n(c3ccc([N+](=O)[O-])cc13)CCCCC2	12.1%[46.1 µM]	-8.1%	0.8%	3.7%	94.2	3.7%
COC(=O)C[C@H]1c2cc(C(F)(F)F)ccc2S(=O)(=O)N1C(C)C	.	i	.	.	.	-4.9%
c1ccc(Oc2ccc(Nc3ncc(-c4ccccc4)o3)cc2)cc1	.	.	0.25µM*	.	.	.
